Source: article PMC7826789 (International Journal of Molecular Sciences, 2021)

The compounds below were run on JAK1(JH2domain-pseudokinase). Conditions: Compound Concentration (nM):1000.
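Further: KINOMEscan scanMAX binding as percent activity remaining versus control; lower means stronger binding.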

SMILES	Percent Control [%]
NS(=O)(=O)c1ccc(N/N=C2\C(=O)Nc3ccc(C(=O)NCc4ccncc4)cc32)cc1 [GW300657X]	50
C/C(Nc1ccc(S(N)(=O)=O)cc1)=C1/C(=O)Nc2ccccc21 [GW335962X]	61
C[C@@H](Oc1cc(-n2cnc3ccc(OC4CCN(C)CC4)cc32)sc1C(N)=O)c1ccccc1Cl [GSK579289A]	75
COc1ccc2[nH]c3c4[nH]c5ccc(OC)cc5c4c4c(c3c2c1)C(=O)NC4=O [GW296115X]	39
CN1CCN(C(=O)c2ccc(NC(=O)Nc3ccc(N(C)c4ccnc(Nc5ccc(CS(C)(=O)=O)cc5)n4)cc3)cc2)CC1.Cl [GW830263A]	13
CCc1ccc(Oc2nccc(-c3c(-c4ccc(F)cc4)ncn3C3CCNCC3)n2)cc1 [SB-242719]	100
NS(=O)(=O)c1ccc(N/N=C2\C(=O)Nc3ccc(Cl)cc32)cc1 [GW280670X]	80

Each compound was assayed on JAK2(JH1domain-catalytic). Conditions: Compound Concentration (nM):1000.

SMILES	Percent Control [%]
COc1ccc2c(-c3ccnc(Nc4cccc(OC(F)(F)F)c4)n3)cnn2n1 [GW810372X]	62
CCS(=O)(=O)c1ccc(OC)c(Nc2ncc(-c3cccc(OC)c3)o2)c1 [GW580509X]	94
CC1=C(C(=O)Nc2ccc3[nH]ncc3c2)C(c2ccc3ccccc3c2)CC(=O)N1 (stereo not drawn) [GSK270822A]	9.6
COc1cccc(-c2c[nH]c3c(N/N=C/c4ccncc4)ncnc23)c1 [GW814408X]	31
Cl.O=C(Nc1ccc(Oc2ccc3[nH]c(NC(=O)c4ccco4)nc3c2)cc1)Nc1cc(C(F)(F)F)ccc1F [GW683134A]	94
COC(=O)Nc1nc2ccc(Oc3ccc(NC(=O)Nc4cc(C(F)(F)F)ccc4F)cc3)cc2s1.Cl [GW693917A]	57
COc1cc(N2CCN(C(C)C)CC2)ccc1Nc1nc(Nc2ccc(F)cc2C(=O)NC[C@@H](O)CO)c2cc[nH]c2n1 [GSK1392956A]	100
COc1cc2ncn(-c3cc(O[C@H](C)c4ccccc4Cl)c(C(N)=O)s3)c2cc1OC [GSK237701A]	46
Cl.c1ccc(Cc2nc3ccc(Nc4ncnc5ccccc45)cc3[nH]2)cc1 [GR269666A]	100
COc1cc(C)c(N(C)C(=O)CN(C)C)cc1Nc1nc(Nc2cccc(F)c2C(N)=O)c2cc[nH]c2n1 [GSK2219385]	100
NS(=O)(=O)c1ccc(N/N=C2\C(=O)Nc3ccc(C(=O)NCCc4c[nH]cn4)cc32)cc1 [GW300660X]	80
CCS(=O)(=O)c1ccc(OC)c(Nc2ncc(-c3cccc(F)c3)o2)c1 [GW621970X]	100
CN(C)CCNC(=O)Nc1ccc(N(C)c2ccnc(Nc3ccc(CS(C)(=O)=O)cc3)n2)cc1.Cl [GW830900A]	30
COc1cc(/C=N/Nc2ncnc3[nH]ncc23)ccc1O [GW578748X]	47
COc1ccc2cc(-c3c(-c4ccncc4)nc(-c4ccc(S(C)(=O)=O)cc4C)n3C)ccc2c1 [SB-633825]	72
COc1ccc(COc2ccc(Cc3cnc(N)nc3N)cc2OC)cc1 [GW632580X]	92
COc1cccc(-n2ncc3c(N/N=C/c4ccncc4)ncnc32)c1 [GW784752X]	66
CN(C)c1cc2c(Nc3ccc4c(cnn4Cc4ccccc4)c3)ncnc2cn1 [GW282974X]	100
Cc1cc(O)cc(C)c1/C=C/c1cncc(C(N)=O)c1 [GW435821X]	92
NS(=O)(=O)c1ccc(N/N=C2\C(=O)Nc3ccc(-c4cnco4)cc32)cc1 [GW276655]	54
O=C(Nc1n[nH]c2nc(-c3ccc(O)cc3)c(Br)cc12)C1CC1 [SB-725317]	24
NS(=O)(=O)c1ccc(Nc2ncc(-c3ccccc3)o2)cc1 [GW572399X]	100
Cl.O=C(O[C@H]1CN[C@H](C#Cc2cc3ncnc(Nc4ccc5c(cnn5Cc5ccccc5)c4)c3s2)C1)N1CCOCC1 [GSK200398A]	99
COc1ccccc1-c1cc(/C=C2\C(=O)Nc3ncc(Br)cc32)cc(Br)c1O [GW442130X]	82
CC1=C(C(=O)Nc2ccc3[nH]ncc3c2)C(c2ccc(Cl)c(Cl)c2)CC(=O)N1 (stereo not drawn) [GSK299115A]	13
COc1cc2ncnc(Nc3ccc4c(cnn4Cc4ccccc4)c3)c2cc1OC.Cl [GW282449A]	100
